# Assay outcomes from PubChem BioAssay.
# Hits are enriched below; roughly 8% of the tested compounds scored in any of these assays.
# HCMV inh: inhibitors of human cytomegalovirus; HFF cells, HCMV-luciferase reporter, 72 h; hits give low values; activity change, negative = inhibition, % at 57.5 µM; actives 4.5% (n = 410,000); in the data active = activity change below about -60%; inconclusive = no clear call, values can overlap the other calls; inactive = above about -39%; also: % is scaled to controls: 0 for no effect and ±100 for the full control effect
#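 HFF cells seeded 16 h at 37C, treated with compounds, infected with luciferase-reporter HCMV at MOI 1 PFU/cell; luciferase read at 72 h post infection, normalized to buffer-only and Salinomycin controls.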
# SARS PLP yeast: inhibitors of SARS-CoV papain-like protease in yeast. S. cerevisiae expressing SARS-CoV PLpro, growth rescue. Potency, µM (titrated, usually from 32.9 µM), inactives show at the top dose activity, positive = growth rescue, most hits filed as activators. actives 0.19% (n = 330,000); calls by dose curve; also: potency is read from the fitted curve at half-maximal effect; 0% is about no effect; nearly all actives have a fitted effect of over 55% in size
# MARV entry inh: inhibitors of Marburg virus binding or cell entry; Potency, µM (titrated, usually from 37.8 µM), without a hit: top-dose activity change, negative = inhibition, hits mostly inhibitors; AID 540276; actives 1.8% (n = 300,000); Marburg virus pseudotyped entry inhibition, cell reporter; calls by dose curve; tested in HEK293 cells; also: potency is read from the fitted curve at half-maximal effect; % is scaled to controls: 0 for no effect and ±100 for the full control effect
# Lassa entry inh: inhibitors of Lassa virus binding or cell entry; Lassa virus pseudotype entry inhibition, cell reporter; Potency, µM (highest dose often 37.9 µM), without a hit: at the highest dose activity change, negative = inhibition, actives largely listed as inhibitors; actives 1.2% (n = 300,000); AID 540256; calls by dose curve; tested in HEK293 cells; also: potency is read from the fitted curve at half-maximal effect; % is scaled to controls: 0 for no effect and ±100 for the full control effect; nearly all actives have a fitted effect of over 50% in size
# FMDV antiviral: antivirals against foot and mouth disease virus. actives 1.2% (n = 410,000). Potency, µM (doses to about 57.9 µM), inactives show at the highest dose activity change, negative = inhibition, actives largely listed as inhibitors. FMDV antiviral cell-based qHTS; calls by dose curve; tested in HEK293T cells; also: read-out not given here; potency is read from the fitted curve at half-maximal effect; % is scaled to controls: 0 for no effect and ±100 for the full control effect; nearly all actives have a fitted effect of over 45% in size
# HCV inhibitor: inhibitors of hepatitis C virus infection. Huh7.5.1 HCVcc-Cre infection, luciferase reporter, 44 h. Potency, µM (titrated, usually from 41.8 µM), for the others: at the highest dose activity change, negative = inhibition, hits mostly inhibitors. actives 3.4% (n = 340,000); active = well fitted inhibition curve with a large enough effect; inconclusive = small, poorly fitted or top-dose-only effect, or another doubt; inactive = no such curve, though single readings can be large or run the other way; also: potency is read from the fitted curve at half-maximal effect; % is scaled to controls: 0 for no effect and ±100 for the full control effect
#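 Seed cells (1,000/well) for 4 h; treat with compound and infect with HCVcc-Cre, moi about 0.5. Incubate 44 h, then detect luciferase activity.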
# An asterisk follows results filed as active; ? = inconclusive; . = no result given; ! = a repeat was not active; [ ] = dose if it differs, or a comment.
SMILES,HCMV inh,SARS PLP yeast,MARV entry inh,Lassa entry inh,FMDV antiviral,HCV inhibitor
CSc1nc2c(c(=O)[nH]c(=O)n2C)n1Cc1ccccc1Cl,-2.5,0.7%,.,.,?,-12.2%
Cc1ccc(NC(=O)Cn2c(=O)ccn(Cc3ccccc3)c2=O)cc1S(=O)(=O)N1CCOCC1,0.0,.,.,.,-29.3%,11.2µM*
CC1CCN(S(=O)(=O)c2cc(C(=O)Nc3ccc(Br)cc3F)n(C)c2)CC1,-13.5,.,.,-6.4%[46.1 µM],-24.0%,.
CC(C)[C@@]1(NC(=O)[C@@H]2C[C@@H]3c4cccc5[nH]cc(c45)C[C@H]3N(C)C2)O[C@@]2(O)[C@@H]3CCCN3C(=O)[C@H](Cc3ccccc3)N2C1=O,39.5,-3.8%,5.62µM*!,?,0.0%,4.3%[8.37 µM]
Cc1nn(-c2cccc(Cl)c2)nc1C(=O)Nc1cccc(C(=O)NC2CC2)c1,3.5,-4.1%,.,.,?,10µM*
Cc1ccc(CN2CCC(c3nc4ccc(Cl)cc4[nH]3)CC2)cc1,-19.5,0.9%,4.11µM*,?,.,11.2µM*
Cc1cccc(-c2noc(CN(C(=O)c3ccc4c(c3)OCO4)C(C)C)n2)c1,0.4,-14.4%,?,-32.3%,?,?
CCCNC(=O)CSc1nc2nc(C)c(Cc3ccccc3Cl)c(C)n2n1,-21.8,.,3.5%[46.1 µM],-3.2%[46.1 µM],-12.3%,.
O=C1C2C3CC4C5C3C1C5C1(SCCS1)C42 (stereo not given),-87.0*,.,.,.,4.9%,.
CC(=O)c1ccc(N2CCN(C(=O)c3cc4cc5cc(C)ccc5nc4s3)CC2)cc1,3.5,.,.,16.0%[46.1 µM],-0.5%,.
CCC(OC(=O)C(NC(=O)c1ccccc1)c1ccccc1)C(=O)Nc1cc(C)on1 (stereo not given),-23.3,22.4µM*,-0.9%,-6.2%,.,21.3%
CSc1nnc(CCNC(=O)c2ccc(-c3cccc(F)c3)cc2)n1-c1ccc(F)cc1,.,.,.,.,0.3%,.
COc1cc(C(=O)NC2CC(=O)N(c3cccc(F)c3)C2)cc(OC)c1OC (stereo not given),43.4,.,.,?,-16.0%,.
CC(=O)NCCOC(=O)Nc1sc(=S)n(C)c1C,50.1,-18.1%,3.5%,16.8%,13.1%,24.1%
Cc1n[nH]c(=O)c2c(NC(=O)CSc3nc4ccccc4c(=O)n3CCCOC(C)C)oc(C)c12,-97.9*,-0.3%,?,-0.8%,-15.4%,-5.0%
CC(=O)c1ccc(NC(=O)c2ccc([N+](=O)[O-])o2)cc1,-104.7*,-16.0%,.,.,44.9%,?
COC(=O)[C@@H]1[C@@H](CO)[C@@H]2Cn3c(ccc(Br)c3=O)[C@@H]2N1C,0.4,.,.,.,.,.
Cc1csc2nc(-c3cccc(NC(=O)C(C)C)c3)cn12,1.4,.,.,5.5%[46.1 µM],-5.0%,.
COc1ccc(C(=O)N/N=C/C23CC[C@@H](O)CC2(O)CC[C@@H]2[C@@H]3CCC3(C)C(C4=CC(=O)OC4)CCC23O)cc1 (stereo not given in full),-81.7*,1.2%,.,.,?,3.0%
CCOC(=O)N1CCc2cc(OC)c(OC)c3c2c1cc1cc(OC)c(OC)cc13,-11.5,.,7.94µM*,?,?,?
COc1ccc(CC(=O)Nc2nc(-c3cccnc3)cs2)cc1,-10.7,-9.6%,-4.6%,?,-20.1%,-27.5%
COc1c(N2C[C@@H]3CCCN[C@H]3C2)c(F)cc2c(=O)c(C(=O)O)cn(C3CC3)c12,.,.,.,.,3.1%,.
Cc1ccc(CCNC(=O)CN(c2ccc(C(C)C)cc2)S(=O)(=O)c2c(C)nn(C)c2C)cc1,-10.8,.,14.1%[46.1 µM],?,-21.5%,.
Cc1cccc(OCC(=O)N2CCN(C(=O)c3ccc([N+](=O)[O-])cc3)CC2)c1,-60.9*,-0.1%,-15.2%[46.1 µM],6.0%,-15.7%,-6.5%
O=C1Nc2ccc(Br)cc2/C1=C/C(=O)c1ccc2c(c1)OCO2,-100.3*,-20.1%,.,.,28.2µM*,?
SMILES,HCMV inh,SARS PLP yeast,MARV entry inh,Lassa entry inh,FMDV antiviral,HCV inhibitor
COC(=O)c1cccc(NC(=O)Nc2ccc(Cl)c(Cl)c2)c1,-100.9*,-41.5%,20.4%,32.5%[14.3 µM],-22.3%,.
Cc1cccc2nc(Cn3c(=O)n(-c4ccc(Cl)cc4)c(=O)c4c5c(sc43)CCC5)cc(=O)n12,-9.5,.,-13.6%[46.1 µM],-1.2%[46.1 µM],-2.6%,.
N=c1c2c(n(Cc3ccc(Cl)cc3)c3c1CCC3)CCC2,-102.1*,-7.8%,?,?,?,?
Cc1oc(-c2ccc(Cl)cc2)nc1CN1CCC(C(=O)NCCCN2CCCC(C)C2)CC1 (stereo not given),-101.3*,22.5%,.,.,-22.0%,1.78µM*
CCOC(=O)COc1ccc(CC)cc1C(=O)c1ccn2nc(-c3ccc(Cl)cc3)cc2n1,11.3,.,8.3%[46.1 µM],23.0%[46.1 µM],-5.3%,.
COc1ccc(-c2cc(C3CCN(Cc4cccc(C(F)(F)F)c4)CC3)[nH]n2)cc1,?,0.9%,10µM*,?,?,?
CC(C)(C)c1ccc(O[C@@H]2[C@H](O)CO[C@H]2C=CC#Cc2ccccc2)cc1,.,.,-15.8%[14.2 µM],.,.,.
CC(=O)NNc1nc(-c2ccc(NC(C)=O)cc2)cs1,?,-13.0%,25.1%,11.7%,-15.7%,8.3%
Cc1c(C)c(C)c(S(=O)(=O)NCCC(=O)N2CCN(Cc3ccc(C#N)cc3)CC2)c(C)c1C,-26.7,8.1%,.,.,-14.2%,12.6µM*
COc1ccc(N2CCN(C(c3cc4cc(C)ccc4[nH]c3=O)c3nnnn3Cc3ccccc3)CC2)cc1 (stereo not given),78.9,12.8%,?,?,-3.4%,-26.9%
CCN(CC)C(=O)Oc1ccc(Cl)c2cccnc12,-30.7,0.3%,4.8%[46.1 µM],1.2%,?,-9.1%
Cc1cccc(CCNc2ncnc3onc(-c4ccc(Cl)cc4)c23)c1,-35.6,.,?,-2.4%[46.1 µM],?,.
COc1ccc(CCNC(=O)/C=C/c2ccc3ccccc3n2)cc1OC,-99.6*,-3.3%,?,.,28.2µM*,?
CSc1ncccc1C(=O)NC1CCCc2c1cnn2-c1ccc(C)c(C)c1 (stereo not given),-28.9,-0.5%,?,-0.4%,28.2µM*,8.91µM*
CN1CCN(C(=O)/C=C/c2cn(-c3ccccc3)nc2-c2ccc3c(c2)OCCO3)CC1,-11.0,0.1%,20.6µM*,?,23.9%,?
OC(c1ccccc1)(c1ccc(Cl)cc1)C1CN2CCC1CC2 (stereo not given),39.3,0.2%,?,12.6µM*,-0.2%,2.82µM*
Cc1onc(C(=O)N2CCN(C(c3ccccc3)c3ccccc3)CC2)c1[N+](=O)[O-],-103.2*,-29.0%,2.5%,-11.7%,?,?
COc1ccc(CCn2c(O)c(/C=N/N3CCCCC3)c(=O)[nH]c2=O)cc1OC,-9.1,-5.3%,13.0%,?,?,3.5%
COc1cccc(-c2ccnc(-n3ncc(C(=O)NCc4cccnc4)c3C3CC3)n2)c1,.,.,.,.,-24.4%,.
